High-throughput results (PubChem)
D1 antagonist = blocks dopamine activation of the human D1 receptor | AID 504652 | hit rate 3.2% among 360,000 | HEK293 TREx D1 cells, calcium flux, dopamine EC80; hits give low values | activity change, negative = inhibition, % at 10 µM; in the data active means activity change below about -30%
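Using tetracycline-induced force-coupled D1 Hek293 cells and a calcium dye, signals were followed for 180 s after compound, then for 180 s after EC80 dopamine, to detect inhibitors.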
D3 ag = agonists of human D3 dopamine receptor | max activation, % | AID 652048 | hit rate 0.58% among 410,000 | P35462 | D3R DiscoveRx beta-arrestin cells, luminescence, 90 min; in the data active means max activation above about 30%
Target sequence (P35462 whole entry, looked up): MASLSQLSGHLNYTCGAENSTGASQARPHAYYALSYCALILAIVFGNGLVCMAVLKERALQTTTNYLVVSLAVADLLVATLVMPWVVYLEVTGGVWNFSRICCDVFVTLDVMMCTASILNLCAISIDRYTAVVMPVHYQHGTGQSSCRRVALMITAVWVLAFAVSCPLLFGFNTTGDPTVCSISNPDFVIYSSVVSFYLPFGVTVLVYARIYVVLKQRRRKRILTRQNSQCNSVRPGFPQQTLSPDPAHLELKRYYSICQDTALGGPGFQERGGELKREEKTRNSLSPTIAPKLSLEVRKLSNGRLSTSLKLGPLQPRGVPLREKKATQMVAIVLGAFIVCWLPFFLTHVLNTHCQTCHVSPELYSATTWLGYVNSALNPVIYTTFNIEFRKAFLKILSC
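Agonist-mode cell screen: cells plated at 1500/well and incubated overnight at 37 °C, then exposed to library compounds for 90 min at 37 °C. Detection reagent was added for 30–60 min at room temperature, and luminescence was read.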
D1 potentiator = enhances dopamine response at the human D1 receptor. P21728. HEK293 TREx D1 cells, calcium flux, dopamine EC20 potentiation. potentiation, % at 10 µM. hit rate 0.036% among 360,000. AID 504651; in the data active means potentiation above about 30%
DRD3 antagonist = antagonists of human D3 dopamine receptor; D3R cells, DiscoveRx beta-arrestin luminescence, antagonist mode; hits give low values; AID 652054; max response, negative = inhibition, %; P35462; hit rate 2.5% among 360,000; in the data active means max response below about -50%
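Cells expressing the human receptor were seeded at 1500 cells/well, incubated overnight at 37 degrees C in 5% CO2, then exposed to library compounds with dopamine controls for 90 minutes at 37 degrees C before luminescent detection.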
D1 agonist = human D1 receptor agonism; HEK293 T-REx D1 cells, calcium flux, agonist mode; hit rate 1% among 360,000; activation, % at 2 µM; AID 504660; P21728; in the data active means activation above about 30%
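Agonism was scored from calcium flux recorded over 180 s (1 read/s) after pintool compound addition, following a 10-cycle baseline. Cells were inducible force-coupled HEK293 TREx D1, plated overnight at 30 C and loaded with no-wash calcium dye.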
Each line names hits and unclear results; the compound was inactive in the other large screens. Only some compounds are listed: those with a hit (about 6.1% of all), similar ones and a draw of the others.

CNC(=O)c1ccc(CNC(=O)OCc2ccccc2)cc1	none (no result: D1 antagonist)
O=C(Cc1ccc(Cl)cc1Cl)Nc1ccc(OC(F)F)c(Cl)c1	none
CCN(CC)S(=O)(=O)c1ccc(C(=O)Nc2nnc(C(C)C)s2)cc1	D1 antagonist -40, DRD3 antagonist -69
Cc1cccc(C)c1OCc1nnc(SCC(=O)NCc2ccccc2)o1	D3 ag 38
O=C(CNC(=O)C(c1ccccc1)c1ccccc1)N/N=C/c1ccc(O)cc1O	D3 ag 32.5
Cc1c(N=NC2=C(O)CCCC2=O)c(=O)n(-c2ccccc2)n1C	DRD3 antagonist -83
CC(C)c1cccc(C(C)C)c1NC(=O)Cn1c(=O)cnc2ccccc21	none
COc1cccc(C(=O)NC2CC3CCCC(C2)N3Cc2ccc(C)cc2)c1 (centres undefined)	DRD3 antagonist -112
Clc1ccc(CN(CC2CCCO2)C(c2cccs2)c2nnnn2C2CCCC2)cc1 (centres undefined)	D1 antagonist -52.6
COc1ccc(S(=O)(=O)c2c(N)n(Cc3ccco3)c3nc4ccccc4nc23)cc1	DRD3 antagonist -71.3
O=C(O)c1ccccc1-c1nc(-c2ccccc2)c(-c2ccccc2)[nH]1	none
O=c1c(N2CCCCC2)csc2ccc(F)cc12	D1 antagonist -74.8 (no result: DRD3 antagonist)
CC(C)(C)n1nc(C2CC2)cc1NC(=O)Nc1ccc(Cl)cc1	D1 antagonist -41
CCn1c(O)c(N=NC(=O)C2C(=O)NCC2c2ccccc2)c2ccccc21 (centres undefined)	D1 antagonist -80.2
Cc1ccccc1C(=O)N/N=C1\SCC(=O)N1Cc1ccco1	none
COc1ccc(-c2cc(N)n(S(=O)(=O)c3c(F)c(F)c(F)c(F)c3F)n2)cc1OC	DRD3 antagonist -56
CCN(CC)c1cc(C)c2cc(NC(=O)/C=C/c3ccccc3Cl)ccc2n1	none (no result: DRD3 antagonist)
O=C(C(=O)N1CCN(c2ccccc2F)CC1)c1c[nH]c2ccccc12	D1 antagonist -83
CCOC(=O)N1CCC(Nc2c(-c3ccc(C)cc3)c(=O)c2=O)CC1	none
COc1cccc(CNC(=O)CCCn2nc(C)c3sc4ccccc4c3c2=O)c1	none (no result: DRD3 antagonist)
CC(CN1CCCCC1)NC(=O)c1scnc1-c1ccccc1 (centres undefined)	DRD3 antagonist -83.9 (no result: D1 antagonist, D1 potentiator, D1 agonist)
O=C(Nc1ccc(Cl)cc1)N1CCc2ccccc2C1	none
Cc1ccc(C=Nc2cccnc2N)cc1	D1 agonist 90
CCN(Cc1nc2cc(Cl)ccc2c(=O)[nH]1)C(=O)c1ccc(C)c(NC(=O)c2ccco2)c1	none
CCN(Cc1ccccc1)C(c1cccs1)c1nnnn1C1CCCCC1 (centres undefined)	none
N#C/C(=C/c1ccc(-c2ccc(S(=O)(=O)N3CCOCC3)cc2)o1)C(=O)NC1CC1	none (no result: D1 antagonist, D1 potentiator, D1 agonist)
O=C1C=C(c2ccc3c(c2)OCCO3)C[C@@H](c2ccc(F)cc2)C1	DRD3 antagonist inconclusive (no result: D1 antagonist)
Cc1cc(C(=O)NCc2cccc(Cl)c2)c2ccccc2n1	D1 antagonist -33.0
FC(F)(F)c1cc(-c2cccs2)nc(-n2cc(Br)cn2)n1	none
O=C(CSc1ccccc1)Nc1ccc(N2CCN(c3ccccc3)CC2)c(F)c1	none
CCc1cccc(C)c1NC(=O)CSc1nc2ccccc2n1CC(=O)N(C)C	D1 antagonist -35.2
CC(Sc1ccc(Cl)cc1)C(=O)Nc1ccc(S(=O)(=O)N2CCOCC2)cc1 (centres undefined)	D1 agonist 55.6
O=C1NC(=Nc2ccccc2Cl)SC1(CO)CO	none
CCc1ccc(C(=O)Nc2ccc3nc(C)ccc3c2)cc1	D1 antagonist -30.6
CN(N=Nc1ccc([N+](=O)[O-])cc1)c1ccccc1	none
Cc1cccc(-c2nnc(SCC(=O)c3ccc(O)cc3O)n2C)c1	none
COc1ccccc1NC(=S)NC1CCCCCCCCCCC1	DRD3 antagonist -79.4
Cc1ccc2nc(SCC(=O)NCc3ccc(F)cc3)[nH]c2c1	D1 antagonist -45, D1 agonist 51
S=c1[nH]nc(-c2cc(-c3ccccc3)n[nH]2)n1/N=C/c1ccc(Cl)cc1	DRD3 antagonist -55
O=C(COc1ccc2c3c(c(=O)oc2c1)CCC3)N[C@@H](Cc1ccccc1)C(=O)O	D3 ag 33.2
COc1ccc(-c2nncnn2)cc1	DRD3 antagonist -52
COc1ccc(CN2CCN(C(=O)c3ccco3)CC2)cc1OCc1ccccc1	none
COc1cccc(C(=O)Nc2c(C(=O)NC(C)(C)C)oc3ccccc23)c1	none (no result: DRD3 antagonist)
O=C(COC(=O)CCSc1ccc(F)cc1)NCc1ccc(F)cc1	none (no result: D1 antagonist, D1 potentiator, D1 agonist)
Cc1ccc(C)c(N2CCN(C(=O)CN3C(=O)c4ccccc4C3=O)CC2)c1	D1 antagonist -35
O=C(CN1CCN(c2ccccn2)CC1)Nc1ccc(OCc2ccccc2)cc1	D3 ag 50
O=S(=O)(c1ccccc1)N(CC(O)COc1ccccc1)c1ccccc1 (centres undefined)	D1 antagonist -31
COC(=O)c1sccc1S(=O)(=O)N(CC(=O)NCc1ccc(C)cc1)c1ccccc1	none (no result: DRD3 antagonist)
COc1cccc(C2CC(C(F)(F)F)n3nc(C(=O)Nc4c(C)n(C)n(-c5ccccc5)c4=O)cc3N2)c1 (centres undefined)	DRD3 antagonist -87
Cc1c(-c2nc3ccccc3[nH]2)cnn1C	D1 antagonist -30.2
CCCN1CCc2c(sc(NC(=S)NC(=O)c3ccccc3)c2C#N)C1	D3 ag 37.8, D1 agonist 45.0
COc1ccc(NS(=O)(=O)c2cccc(C(=O)NC3CCN(Cc4ccccc4)CC3)c2)cc1	D1 antagonist -33, DRD3 antagonist -53
Cc1ccc(-c2cn3c(n2)sc2cc(C(=O)NCCCc4ccccc4)ccc23)c(C)c1	none (no result: DRD3 antagonist)
O=C(CCCOc1ccccc1)Nc1nncs1	D1 antagonist -35
CCOC(=O)c1c(C)[nH]c(C)c1S(=O)(=O)NCC(=O)Nc1cccc(Cl)c1	none (no result: DRD3 antagonist)
CCC1CCCN1Cn1cnc2c([nH]c3ccccc32)c1=O (centres undefined)	none
Cc1oc(=O)c(NC(=O)c2ccc(Cl)cc2)cc1C(=O)c1ccccc1	DRD3 antagonist -80.0
Cc1ccc(C(=O)NN2C(=O)c3ccc(S(=O)(=O)c4ccc(C(=O)O)cc4)cc3C2=O)cc1	D1 antagonist -43
Cn1c(=O)oc2cc(S(=O)(=O)Nc3ccc(Cl)cc3)ccc21	none
Cc1ccc(CNC(=O)c2ccc3c(c2)N(Cc2cccc(C)c2)C(=O)CS3)cc1	none (no result: DRD3 antagonist)
Cc1cc(NCCCCO)n2c(nc3ccccc32)c1C#N	none
CCc1nn(Cc2cccc(F)c2)c(=O)c2cc3cc(C)ccc3n12	none (no result: DRD3 antagonist)
CC(=O)Oc1c(-c2ccc(Br)o2)oc2ccccc2c1=O	none
O=C(Cn1cnc([N+](=O)[O-])n1)NC1CC1	none
Cc1nn(-c2ccccc2)c2nc(C3CC3)cc(C(=O)Nc3ccccc3F)c12	none (no result: DRD3 antagonist)
CN1CCN(CCC(=O)N2c3ccccc3Sc3ccc(C(F)(F)F)cc32)CC1	DRD3 antagonist -53
O=C(Nc1ccccc1)NC1CS(=O)(=O)CC1O (centres undefined)	D1 antagonist -41.5
CCN(CC(=O)Nc1ccc(NC(C)=O)cc1)C(=O)c1ccc(N(C)S(=O)(=O)c2ccc(C)cc2)cc1	none (no result: D1 antagonist, D1 potentiator, D1 agonist)
COC(=O)c1ccc(/C=C/c2c(-c3ccsc3)oc3ccc(N4CCOCC4)cc23)cc1	none
